{"source": "PubChem BioAssay (NCATS)", "note": "Records with an inconclusive call do not appear. Unmarked numbers belong to inactive results. Calls of active or inactive are those of the source. The call rests on the fitted dose curve; in most records, active means well fitted inhibition curve with a large enough effect; inconclusive means small, poorly fitted or top-dose-only effect; inactive means no such curve, though single readings can be large or run the other way. Where a SMILES comes first, the peptide text is derived from it. [ ]: non-standard residue; d: D form. ξ: configuration not given here. ξPhe(βξ-Me) = CC(c1ccccc1)C(N)C(=O)O; GABA = NCCCC(=O)O", "data": [{"system": "Zika virus NS2B-NS3 protease (linked construct)", "experiment": "Primary screen NINDS Rhodamine qHTS for Zika virus inhibitors (AID 1347160); further: nearly all actives have a fitted effect of over 55% in size; further: potency means the concentration at half of the fitted maximal effect; on activity change, negative = inhibition: on the % scale 0 is the no-effect control and ±100 the full control effect", "conditions": "purified NS2B-NS3 protease, Rhodamine110 substrate fluorescence; series mostly up to 57.1 µM; activity change, negative = inhibition: at the top concentration", "method_in_brief": "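In 10 mM Tris-HCl pH 8.0 containing 0.01% Tween 20, linked NS2B-NS3 protease (25 nM final) is exposed to test compounds for 15 min. Cleavage of 1.5 microM Rhodamine110 substrate is tracked by fluorescence over 15 min.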", "values": [{"molecule": "NC(=O)Nc1cc(-c2cccc(F)c2)sc1C(=O)NC1CCCNC1", "note": "(stereo unspecified)", "activity change, negative = inhibition": "68.1%"}, {"molecule": "COc1ccc(Oc2cc(C)c(-c3csc(NC(=O)c4ccncc4)n3)c(C)c2)cc1", "activity change, negative = inhibition": "-5.62%"}, {"molecule": "CC(=O)OC1C(O)CC2(C)C(CCC(C)C23Cc2c(O)cc(CO)c(C=O)c2O3)C1(C)C", "note": "(stereo unspecified)", "outcome": "inactive [at 33.1 µM]"}, {"molecule": "CCCCOC(=O)NC(=O)C1c2ccccc2Oc2ccccc21", "activity change, negative = inhibition": "-9.32%"}, {"molecule": "Cc1cccc(/C=N/Nc2cc(N3CCOCC3)n3nc(-c4ccncc4)cc3n2)c1", "activity change, negative = inhibition": "-2.84%"}, {"molecule": "CC1(C)CCC2(C(=O)OC3OC(CO)C(O)C(O)C3O)CCC3(C)C(=CCC4C5(C)CCC(O)C(C)(C(=O)O)C5CCC43C)C2C1O", "note": "(stereo unspecified)", "activity change, negative = inhibition": "-18.6% [at 15.1 µM]"}, {"molecule": "C=C1C[C@]23C[C@H]1CC[C@H]2[C@]1(C)CCC[C@@](C)(C(=O)O)[C@H]1[C@@H]3C(=O)O", "activity change, negative = inhibition": "-25.9% [at 33.1 µM]"}, {"molecule": "CC1OC(OCC2OC(OC3CCC4(C)C(CCC5(C)C4CC=C4C6CC(C)(C)CCC6(C(=O)OC6OC(CO)C(O)C(O)C6O)CCC45C)C3(C)CO)C(O)C(O)C2O)C(O)C(O)C1O", "note": "(stereo unspecified)", "outcome": "inactive [at 15.1 µM]"}, {"molecule": "CC(C)=C/C=C\\[C@H](C)[C@H]1CC[C@]2(C)C[C@@H]3C(C)=CC(=O)C3/C(CO)=C\\C[C@@H]12", "note": "(stereo partly specified)", "activity change, negative = inhibition": "-14% [at 33.1 µM]"}, {"molecule": "O=C(/C=C\\c1ccc(O)cc1)N[C@@H](Cc1ccc(O)cc1)C(=O)O", "Potency": "12.6 µM (active)"}, {"molecule": "C/C=C1\\[C@H](O[C@@H]2O[C@H](CO)[C@@H](O)[C@H](O)[C@H]2O)OC=C(C(=O)OC)[C@H]1CC(=O)OC[C@H]1O[C@@H](OCCc2ccc(O)cc2)[C@H](O)[C@@H](O)[C@@H]1O", "outcome": "inactive [at 15.1 µM]"}, {"molecule": "Cc1ccccc1CN1C2=NCCN2C(=O)C2=C1CCN(Cc1ccccc1)C2", "activity change, negative = inhibition": "-10.3%"}, {"molecule": "COC(=O)C1=CO[C@@H](O[C@@H]2O[C@H](CO)[C@@H](O)[C@H](O)[C@H]2O)[C@H]2[C@@H]1CC(OC)O[C@@H]2C", "note": "(stereo partly specified)", "activity change, negative = inhibition": "-14.2% [at 33.1 µM]"}, {"molecule": "CC1NC(=O)CCCNC(=O)C(Cc2c[nH]c3ccccc23)NC(=O)C(C)NC(=O)C(C(C)C)NC(=O)C(C(C)c2ccccc2)NC(=O)C(C(C)C)NC1=O", "note": "(stereo not drawn) (cyclo([GABA]AV[ξPhe(βξ-Me)]VAW); configuration not given here)", "outcome": "inactive [at 15.1 µM]"}, {"molecule": "O=C(/C=C/c1ccc(O)cc1)N[C@@H](Cc1ccc(O)cc1)C(=O)O", "outcome": "inactive [at 33.1 µM]"}, {"molecule": "COc1cc([C@H]2c3cc(O)c(OC)cc3C[C@@H](CO[C@@H]3O[C@H](CO)[C@@H](O)[C@H](O)[C@H]3O)[C@@H]2CO)ccc1O", "activity change, negative = inhibition": "-12.8% [at 33.1 µM]"}, {"molecule": "Cc1cc(Nc2ccc(NC(=O)c3ccc(Nc4ccnc5ccccc45)cc3)cc2)nc(N)n1", "activity change, negative = inhibition": "-7.83%"}, {"molecule": "Nc1nc2c(c(N3CCNCC3)n1)CCC1=C2[C@@H]2CCCC[C@@H]2O1", "activity change, negative = inhibition": "29.3%"}, {"molecule": "CCCn1c(=O)c2[nH]c(-c3ccc(OCC(=O)O)cc3)nc2n(CCC)c1=O", "outcome": "inactive"}, {"molecule": "OC[C@H]1O[C@@H](O[C@H]2[C@H](OCCc3ccccc3)O[C@H](CO)[C@@H](O)[C@@H]2O)[C@H](O)[C@@H](O)[C@@H]1O", "activity change, negative = inhibition": "-17.3% [at 33.1 µM]"}, {"molecule": "C/C=C/C=C/[C@@H]1O[C@](O)([C@H](CC)C(=O)NC/C=C/C=C(\\C)[C@@H](OC)[C@@H](C)C2OC(/C=C/C=C/C=C(\\C)C(=O)c3c(O)cc[nH]c3=O)[C@H](O)[C@@H]2O)[C@H](O)[C@H](O)C1(C)C", "note": "(stereo partly specified)", "outcome": "inactive [at 15.1 µM]"}, {"molecule": "CC(C)=CCC/C(C)=C/CO[C@@H]1O[C@H](CO)[C@@H](OC(=O)/C=C/c2ccc(O)cc2)[C@H](O[C@@H]2O[C@@H](C)[C@H](O)[C@@H](O)[C@H]2O)[C@H]1O", "activity change, negative = inhibition": "-5.05% [at 15.1 µM]"}, {"molecule": "C=C1C(OC(=O)/C(C)=C\\C)[C@@]23CCC4[C@@](C)(CCC[C@@]4(C)C(=O)O)C2CC[C@H]1C3OC(C)=O", "note": "(stereo partly specified)", "activity change, negative = inhibition": "-11.9% [at 33.1 µM]"}, {"molecule": "CCOc1cc(C(=O)N2CCC(N3CCN(C)CC3)CC2)ccc1Nc1ncc2c(n1)N(C1CCCC1)c1ccccc1C(=O)N2C", "activity change, negative = inhibition": "107%"}, {"molecule": "CC1(C)CCCC2(C)C=C(C(=O)O)C(O)CC12", "note": "(stereo unspecified)", "activity change, negative = inhibition": "14.2%"}, {"molecule": "C[C@@H]1CCC/C=C/[C@H]2CC(=O)C[C@@H]2[C@@H](O)/C=C/C(=O)O1", "activity change, negative = inhibition": "-16.2%"}, {"molecule": "C=C1CCC2C(C)(C(=O)O)CCCC2(C)C1CCC(C)CC(=O)O", "note": "(stereo unspecified)", "activity change, negative = inhibition": "-15.5% [at 33.1 µM]"}, {"molecule": "COc1cc(O)c2c(c1)C1=CC(O)C(O)CC1(C)OC2=O", "note": "(stereo unspecified)", "outcome": "inactive"}, {"molecule": "C=C(C)C(=O)OC1CC2(C)OC(=CC2=O)C(=C)CC2OC(=O)C(COC)C12", "note": "(stereo unspecified)", "activity change, negative = inhibition": "-6.82% [at 33.1 µM]"}, {"molecule": "C=C[C@H]1C(O[C@@H]2O[C@H](CO)[C@@H](O)[C@H](O)[C@H]2O)OC=C2C(=O)N3CCc4c([nH]c5ccccc45)[C@H]3C[C@H]21", "note": "(stereo partly specified)", "activity change, negative = inhibition": "9.09% [at 33.1 µM]"}, {"molecule": "O=C(O)c1cc(-c2c(-c3ccccc3)nn3ccccc23)n[nH]c1=O", "outcome": "inactive"}]}]}
